# Laboratory results from PubChem BioAssay AID904 (National Center for Advancing Translational Sciences (NCATS), 2007).
# The campaign covered roughly 55,000 compounds. About 530 (0.96%) were called active. Where a call stands in place of a potency, no number is given. Not shown: some 7% with an inconclusive outcome. The sample holds actives, similar compounds and a random draw of the others, so the mix is not that of the screen. Calls come from the whole dose curve; as a rule, active = well fitted cell-killing curve with a large enough effect; inconclusive = small, poorly fitted or top-dose-only effect; inactive = no such curve, though single readings can be large or run the other way.
# Experiment: qHTS Screen for Compounds that Selectively Target Cancer Cells with p53 Mutations: Cytotoxicity of p53 Null Cells at the Nonpermissive Temperature; note: nearly all actives have a fitted effect of over 50% in size
# Settings: H1299 p53-null (neo) cells, 39C, ATPlite viability, 24 h; series mostly up to 46.1 µM
# From the text: NIH Chemical Genomics Center [NCGC] NIH Molecular Libraries Screening Centers Network [MLSCN] MLSCN Grant: 1 X01 MH079844-01 Assay Submitter (PI): Dr. SUN, YI, University of Michigan NCGC Assay Overview: Synthetic Lethal Screen for Compounds to Kill Cancer Cells with p53 Mutation. Tumor suppressor gene p53 serves as a major cellular barrier against tumorigenesis. […] The goal of this screening is to identify small molecule probes that selectively kill cancer cells with mutations in p53. This screening was carried out using two lines of H1299 lung cancer cells. The H1299-p53 A138V line express a temperature sensitive p53 mutant (p53ts) in which the mutant p53 protein (A138V) is in the mutant confirmation when grown at 39C (the nonpermissive temperature) and in the wild type conformation when grown at 32C (the permissive temperature). A H1299-neo line (p53 null) grown at both 39C and 32C were used as counter-screens to filter out false positive associated with temperature shifting. The small molecular compounds that selectively target mutant p53-containing cancer cells were selected as candidate probes for further study. A cytotoxicity assay based on the measurement of ATP contents in cells was used in this screen. Concentration-responses of all the compounds in the library collection were determined in qHTS using the cell lines and temperature conditions as above.
# NCGC Assay Protocol Summary: Both the H1299-p53A138V and H1299-neo cell lines were provided by Dr.Yi Sun, a PI at the University Michigan. The cells were maintained and cultured at 37C. The resuspended frozen cells were used to plate the cells in the 1536-well assay plates at a density of 600 cells per well in 5 ul medium. The assay plates with the cells were incubated at 37C for 16 to 30 hours before the experiments. The library compounds in DMSO solution were added to the cells in assay plates and incubated 24 hours at 39C (for mutant p53 conformation) or 32C (for normal p53 conformation as control). An ATP_lite assay kit (PerkinElmer) was used to determine the cell viability. Tomaxifen (100uM) was used as the positive control for cell killing. Data were normalized to the controls for basal activity (DMSO only) and 100% killing (100uM tamoxifen). AC50 values were determined from concentration-response data modeled with the standard Hill equation. P53 assay protocol: 1. Reagent; 5 uL H1299-p53A138V or H1299-neo cell cells/well 2. Time; overnight; 37C incubation 3. Compounds; 23 nL; 5.9 nM to 46 uM 4. Controls; 23 nL; Tamoxifen 100 uM 5. Time; 24 hr; 39C incubation 6. Reagent; 3 uL; ATP_Lite reagent 7. Time; 20 min; Room Temperature 8. Detection; Luminescence; Viewlux plate reader Keywords: p53, synthetic lethal, cancer, cell viability, cytotoxicity, H1299 cell line, luminescence, MLSMR, MLSCN, NIH Roadmap, qHTS, NCGC
# Potency is the fitted concentration of half-maximal effect.
Compound,Potency,"activity, negative = cell killing"
O=C(Nc1nc2c(s1)CCCC2)c1ccccc1F,7.94 µM (active),–
Cn1c(=O)c(=O)n(C)c2cc(NC(=O)c3ccccc3Br)ccc21,inactive,–
O=C(Nc1cccc(F)c1)c1coc(=O)c(Br)c1,inactive,–
CCCS(=O)(=O)Nc1cccc(-c2cn3ccsc3n2)c1,inactive,–
COc1cc(CNC(=O)c2cc3n(n2)CCCN(Cc2cccc(F)c2)C3=O)cc(OC)c1OC,inactive,–
CCOc1ccc(NC(=O)c2ncoc2-c2ccco2)cc1,5.01 µM (active),–
CCC(=O)N1c2ccccc2CC1C(=O)N1CCN(c2ccccc2F)CC1 (stereo unspecified),inactive,–
COc1cccc2c1cc1c(=O)n(CC(=O)N3CCN(c4cccc(Cl)c4)CC3)nc(C)n12,inactive,–
COc1ccc(OCC(=O)Nc2cccc(C(=O)OCc3cc(=O)n4nc(C)sc4n3)c2)cc1,inactive,–
COc1ccccc1NC(=O)c1cc(S(=O)(=O)NCCc2ccccc2)ccc1F,inactive,–
O=C(CC(NCc1cccnc1)C(=O)O)Nc1ccc(O)cc1 (stereo unspecified),inactive,–
Cc1nn2c(=O)cc(COC(=O)c3ccccc3NC(=O)COc3ccccc3C)nc2s1,inactive,–
Cc1ccccc1NC(=O)c1c(NC(=O)c2ccccc2F)sc2c1CCC(C)C2 (stereo unspecified),inactive,–
CCOCN(C(=O)Cn1c(C(C)O)nc2ccccc21)c1c(C)cccc1CC (stereo unspecified),inactive,–
Cc1cc(C)c(NC(=O)c2oc3ccccc3c2COc2ccccc2)c(C)c1,inactive,–
Cc1ccc(C)c(N2CCN(CCCNC(=O)Nc3ccc(Cl)cc3)CC2)c1,5.01 µM (active),–
C/C(CC(=O)Nc1ccc(Cl)cc1)=N\NC(=O)C(=O)NCCO,inactive,–
Cc1ccccc1CSc1nc2c([nH]c3ccccc32)c(=O)n1C,inactive,–
Cc1ccc(NS(=O)(=O)c2ccc3c(c2)CC(=O)N3)cc1Cl,inactive,–
COc1ccc(Cl)cc1NC(=O)CNc1ccccc1F,–,28.8% [at 1.84 µM] (inactive)
CCc1ccccc1N1C(=O)CN(S(=O)(=O)CC)CC1(C)C(=O)NC1CCCCC1 (stereo unspecified),inactive,–

Compound,Potency,"activity, negative = cell killing"
O=C(Cc1ccc(Cl)cc1)NCC(c1cccs1)S(=O)(=O)c1ccc(Cl)cc1 (stereo unspecified),inactive,–
CCOc1ccc(C(=O)/C=C/c2cn(CC(O)CN3CCCCCC3)c3ccccc23)cc1 (stereo unspecified),12.6 µM (active),–
COC(=O)c1ccccc1NC(=O)Cn1c(=O)n(-c2cccc(C(F)(F)F)c2)c(=O)c2c(C)c(C)sc21,inactive,–
CCCn1ccc2c(OCC(=O)NCc3ccc(F)cc3)cccc2c1=O,inactive,–
CCn1c(CNC(=O)c2ccccc2)nnc1SCC(=O)N1CCN(c2ccccc2)CC1,inactive,–
COc1ccc(CCNc2nc(-c3ccc(F)cc3)cc(C(F)(F)F)n2)cc1OC,inactive,–
COc1ccc(C2(CNC(=O)C(c3ccccc3)c3ccccc3)CCOCC2)cc1OC,inactive,–
O=C1N(c2ccc(Cl)cc2)C(c2ccc(Cl)cc2)N2CCCN12 (stereo unspecified),–,-0.885% [at 1.84 µM] (inactive)
Cc1cc[n+](-c2[nH]c(=O)sc2/C=N/NC(=O)c2ccccc2[O-])cc1C,inactive,–
Cc1ccc(S(=O)(=O)NC2(C(F)(F)F)NC(=O)N(CCc3ccccc3)C2=O)cc1 (stereo unspecified),inactive,–
COc1ccc(S(=O)(=O)NCC(c2ccco2)N2CCOCC2)cc1 (stereo unspecified),inactive,–
CCOC(=O)c1cc2c(=O)n3ccccc3nc2n(CC2CCCO2)c1=NC(=O)c1ccc(C(C)(C)C)cc1 (stereo unspecified),inactive,–
COc1ccc(NC(=O)CN2C(=O)C(c3ccccc3)=NC23CCCCCC3)cc1OC,inactive,–
COc1ccc(-c2cc3ccc(OCc4nn[nH]n4)cc3oc2=O)cc1,10 µM (active),–
CC1=C(c2ccc(C)cc2)S(=O)(=O)NC1=NCCCN1CCN(c2cc(C)ccc2C)CC1,inactive,–
O=C(COc1nc2ccccc2nc1N1CCOCC1)NCC(F)(F)F,inactive,–
Cc1ccc(-c2nnc(Nc3ccc(OCC(N)=O)cc3)c3ccccc23)cc1S(=O)(=O)NCC1CCCO1 (stereo unspecified),12.6 µM (active),–
Cc1ccc(NC(=O)C(=O)NCc2ccc(/C=N/NC(=O)c3c(C)nc4cc(C)ccn34)o2)cc1,inactive,–
CCCn1c(SCC(=O)Nc2ccc(C)c(S(=O)(=O)N3CCOCC3)c2)n[nH]c1=O,inactive,–
CCc1ccccc1N(C)C(=O)C1CCCN(c2ncnc3onc(-c4ccc(F)cc4)c23)C1 (stereo unspecified),inactive,–
CCc1ccccc1N1CC(c2nc3ccccc3n2CCCCOc2ccccc2)CC1=O (stereo unspecified),20 µM (active),–

Compound,Potency,"activity, negative = cell killing"
CCOc1ccc(N(Cc2ccccc2)C(=O)c2nc(S(C)(=O)=O)ncc2Cl)cc1,10 µM (active),–
Cc1nn(Cc2ccc(F)cc2)c(C)c1NC(=O)c1cc(CC(C)C)on1,inactive,–
Cc1cc(C)cc(OC(C)C(=O)Nc2nc3c(s2)CCCC3)c1 (stereo unspecified),inactive,–
CC(=O)c1ccc(NC(=O)c2nc3nc(C)cc(C(F)F)n3n2)cc1,inactive,–
Cc1ccc(-c2cc(N)on2)cc1,–,9.86% [at 1.84 µM] (inactive)
CSc1ccccc1NC(=O)CCS(=O)(=O)c1nc(-c2cccs2)cc(C(F)(F)F)n1,inactive,–
CC(NC(=S)Nc1ccccc1)C1COc2ccccc2O1 (stereo unspecified),inactive,–
O=C(/C=C/c1cn(CC(O)CN2CCc3ccccc32)c2ccccc12)c1ccc(Br)cc1 (stereo unspecified),inactive,–
CCCC(=O)Nc1cc(C(=O)NCc2ccc(OC)cc2)ccc1S(=O)(=O)c1ccc(Cl)cc1,inactive,–
COc1ccc(CCN2C(=O)C3CC=C(C)CC3C2=O)cc1OC (stereo unspecified),inactive,–
CCN1C(=O)c2ccccc2Sc2ccc(NC(=O)Cc3ccc(OC)cc3)cc21,inactive,–
Cc1nn(-c2ccccc2)c(Cl)c1/C=C/C(=O)c1ccc(O)cc1,inactive,–
COc1ccc2oc(=O)c(-c3cn4c(n3)sc3cc(OC)ccc34)cc2c1,inactive,–
COc1cc(Nc2nc(-c3ccc(OC)c(OC)c3)nc3ccccc23)cc(OC)c1,14.1 µM (active),–
CC(C)S(=O)(=O)c1oc(-c2ccc(F)cc2)nc1S(=O)(=O)c1ccc(F)cc1,12.6 µM (active),–
COc1cccc(CNC(=O)Cn2c(=O)c3cccn3c3ccc(F)cc32)c1OC,inactive,–
Cc1[nH]c2ccccc2c1/C=N/NC(=O)CNC(=O)c1ccc2c(c1)OCO2,–,2.07% [at 1.84 µM] (inactive)
CCOc1cccc2c1N[C@@H](c1ccc(C(=O)O)cc1)[C@H]1CC=C[C@@H]21,inactive,–
CCSc1ncc(Cl)c(C(=O)Nc2cc(C)ccc2C)n1,inactive,–
